Data: the OligoGym collection

What follows are sequences tested against TP53I13 (assay: pooled miR-30 sensor sort-seq; sequence = guide strand). Conditions: shRNA.
Note: reference of the scale not given here.

Row | Sequence | sensor-assay potency score (higher = more potent)
1 | TTGGTGACACCTGCGGAGGCAG | -1.23
2 | TCACTCTTGGTGACACCTGCGG | -0.664
3 | TTGGCCTTCAAGCTCCCTGGGG | -0.75
4 | TTGAACAGACACAGCCCCCTGG | 0.146
5 | TAGAGGAAGGTGACATCCTCAG | -0.655
6 | TTCAGCACAGCAGCCACTGTGT | -0.771
7 | TGACTTGAACAGACACAGCCCC | -0.111

These sequences were tested against TP73 in the same assay as above. Conditions: shRNA.

Row | Sequence | sensor-assay potency score (higher = more potent)
8 | TGGAGCAGACTGTCCTTCGTTG | -1.24
9 | TTACACATGAAGTTGTACAGGA | 1.03
10 | TGTAGCTGCCGAACTGTGCGGG | -0.215
11 | TCTGGTTCCAGAGAGCTCCAGA | 0.275
12 | TTTCACGACGTCGGTCACGTGC | -1.03
13 | TTGGGAGGTGAAATACTCGATG | -0.725
14 | TCGAAGTAGGTGCTGTCTGGTT | -0.818
15 | TTGTAAACAGGCATGGCCCGGA | 0.143
16 | TAGTACGTGTCCTCGTCTCCAT | -0.503
17 | TAGAGTTTCTTCAAGAGCGGGG | 0.308
18 | TACACAGCTGCTGTTACACATG | -0.991
19 | TTGGGTGTAGCTGCCGAACTGT | -0.212

What follows are sequences tested against TPPP2 in the same assay as above. Conditions: shRNA.

Row | Sequence | sensor-assay potency score (higher = more potent)
20 | TTGTAACCACTCACATAGCCTG | -0.748
21 | TTGCTGGTGTCTGTCAAACGGT | -1.11
22 | TTATTGTTTTCCAAGCTCCCTG | -0.417
23 | TTGATGATTCTCCAAACGCAGC | -1.67
24 | TTGTTGCTTTAGTAGCGCCAGT | -1.46
25 | TTGTCAGTCATCTCTTCCCGTC | -0.714
26 | TCTTTGAACTGTTGAAACGTGA | -0.298
27 | TTCTTGGCCTTGACTTTGCTGA | -0.996
28 | TTTGCTGAACACGATGTCCACG | -0.579
29 | TTGAACTGTTGAAACGTGATGG | 0.216
30 | TTGTTGTTCATTTCAGTGCCAC | 0.0122
31 | TGTAACCACTCACATAGCCTGT | -0.785

These sequences were tested against TPPP3 in the same assay as above. Conditions: shRNA.

Row | Sequence | sensor-assay potency score (higher = more potent)
32 | TCGTCCAGGATGTCCTGCCGTC | -0.707
33 | TTGAACTCCTCATAGTTGATGA | -0.547
34 | TTGCAGTCCTTGCACAGCTTGG | -0.971
35 | TTTTGCTTTAGTGACGCCCACA | -1.34
36 | TTTCCGTCAGCCACCTTGCAGT | -0.592
37 | TTGGTCGCCAGCTCTTCCAGGG | -0.176
38 | TTGTGGGAGCCCGTGTATCTGC | -1.44
39 | TTTAGTGACGCCCACATTGGCT | -0.692
40 | TTGACTTTGGAGAAGACGATGT | -0.378
